The source of these data is PubChem BioAssay (EPA / NIEHS).

Read-out in assay [1]: E-selectin (Homo sapiens) (UniProt P16581)
Put plainly: BSK_3C_Eselectin: BioMAP Diversity Plus: 3C Assay for Eselectin Biomarker Activity (AID 2283015).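 On outcome: cell surface E-selectin protein quantified by ELISA 24 h after dosing.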 The conditions noted are these: primary human endothelial cells (HUVEC); actives raise or lower the signal. The method in brief: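 E-selectin ELISA readout, fitted bidirectionally relative to DMSO, taken 24 h post-dosing in HUVEC cultures of the 3C system. Overt cytotoxicity tracked with sulforhodamine B staining of parallel wells.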

Read-out in assay [2]: Interleukin-1 alpha (IL1a), IL1A (gene 3552)
Put plainly: BSK_BE3C_IL1a: BioMAP Diversity Plus: BE3C Assay for Interleukin-1 alpha (IL1a) Biomarker Activity (AID 2283016). As to conditions: primary human bronchial epithelial cells; actives raise or lower the signal. The method in brief:
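BE3C primary human bronchial epithelium; cpd 24 h; IL-1a by ELISA; bidirectional fit vs DMSO; parallel SRB (0.1% SRB, 10% TCA fix, 560 nm) for cytotoxicity.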

Read-out in assay [3]: Monocyte Chemoattractant Protein-1 (MCP1), CCL2 (gene 6347)
The assay is described as follows: BSK_3C_MCP1: BioMAP Diversity Plus: 3C Assay for Monocyte Chemoattractant Protein-1 (MCP1) Biomarker Activity (AID 2283017). As to conditions: primary human endothelial cells (HUVEC); actives raise or lower the signal. The method in brief:
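MCP-1 was measured by ELISA 24 h after dosing in primary HUVEC 3C cultures and fitted in both directions relative to DMSO; cytotoxicity was checked by SRB total-protein staining in parallel wells.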

Read-out in assay [4]: Monocyte Chemoattractant Protein-1 (MCP1), CCL2 (gene 6347)
Put plainly: BSK_4H_MCP1: BioMAP Diversity Plus: 4H Assay for Monocyte Chemoattractant Protein-1 (MCP1) Biomarker Activity (AID 2283018). As to conditions: primary human endothelial cells (HUVEC); actives raise or lower the signal. The method in brief: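 ELISA read-out of MCP-1 from human vascular endothelial primary cells taken at 24 hours after compound exposure. Activity was fitted in both directions relative to DMSO, which served as negative control.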

Read-out in assay [5]: Human Leukocyte Antigen - DR isotype (HLADR), HLA-DRA (gene 3122)
The assay is described as follows: BSK_3C_HLADR: BioMAP Diversity Plus: 3C Assay for Human Leukocyte Antigen - DR isotype (HLADR) Biomarker Activity (AID 2283019).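 On outcome: ELISA of cell-surface HLA-DR on HUVEC 24 h after dosing.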 As to conditions: primary human endothelial cells (HUVEC); actives raise or lower the signal. In short, it runs like this:
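Bidirectional fitting against DMSO was applied to the HLA-DR ELISA signal from human umbilical vein endothelial cells, 24 h post-dose. Cytotoxicity came from parallel SRB total-protein staining; 3C proliferation was counted by SRB at 48 h.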

Read-out in assay [6]: Interleukin-8 (IL8), CXCL8 (gene 3576)
Put plainly: BSK_3C_IL8: BioMAP Diversity Plus: 3C Assay for Interleukin-8 (IL8) Biomarker Activity (AID 2283020). The conditions noted are these: primary human endothelial cells (HUVEC); actives raise or lower the signal. In short, it runs like this:
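ELISA read-out of IL-8 from human umbilical vein endothelium, measured 24 h after chemical dosing. Activity is expressed relative to DMSO negative control, with both increases and decreases fitted.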

Assay [7] is described as follows: BSK_3C_SRB: Viability Assessment in the BioMAP Diversity Plus: 3C Assay (AID 2283023).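 Further: fitted both ways against DMSO so a hit may be signal rise or drop.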 As to conditions: primary human endothelial cells (HUVEC). In short, it runs like this:
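Cytotoxicity readout in parallel HUVEC 3C cultures: after 24 h compound exposure, cells fixed with 10% TCA, stained with 0.1% SRB and read at 560 nm. Gain or loss relative to DMSO fitted.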

Read-out in assay [8]: Matrix Metallopeptidase 1 (MMP1), MMP1 (gene 4312)
The assay is described as follows: BSK_BE3C_MMP1: BioMAP Diversity Plus: BE3C Assay for Matrix Metallopeptidase 1 (MMP1) Biomarker Activity (AID 2283024). As to conditions: primary human bronchial epithelial cells; actives raise or lower the signal. In short, it runs like this: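 Human bronchial epithelial cells (BE3C system) exposed to compound for 24 h; MMP1 then quantified by ELISA. Activity was fitted in both directions relative to DMSO.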

Assay [9] addresses human Vitamin D Receptor (VDR), VDR (gene 7421) (UniProt P11473). The assay is described as follows: ATG_VDR_TRANS: Attagene TRANS-FACTORIAL HepG2 Assay for human Vitamin D Receptor (VDR) (AID 2283022; active means hit-call score of the fitted dose curve at least 0.9, where 1 is the maximum). The method in brief: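 Transactivation by an exogenous VDR-Gal4 chimera in transiently transfected HepG2 cells was measured as reporter transcript level 24 hours after chemical treatment. RT-PCR products were analysed by capillary electrophoresis and fitted in the positive direction relative to DMSO.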

Read-out in assay [10]: Monokine induced gamma interferon (MIG), CXCL9 (gene 4283)
The assay is described as follows: BSK_3C_MIG: BioMAP Diversity Plus: 3C Assay for Monokine induced gamma interferon (MIG) Biomarker Activity (AID 2283021). As to conditions: primary human endothelial cells (HUVEC); actives raise or lower the signal. In short, it runs like this: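 Read-out is ELISA detection of MIG on human umbilical vein endothelial cells, taken 24 h after dosing. Gain or loss of signal was scored relative to DMSO controls using bidirectional curve fitting.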

Structures are written as SMILES. Inconclusive results are not listed. Activity calls are given as the source filed them. How the source made its calls, unless noted: active means hit-call score of the fitted dose curve at least 0.9, where 1 is the maximum; inactive means score below 0.9.

human Vitamin D Receptor (VDR), VDR (gene 7421), sequence (P11473 whole entry, looked up, the tested form may be a part): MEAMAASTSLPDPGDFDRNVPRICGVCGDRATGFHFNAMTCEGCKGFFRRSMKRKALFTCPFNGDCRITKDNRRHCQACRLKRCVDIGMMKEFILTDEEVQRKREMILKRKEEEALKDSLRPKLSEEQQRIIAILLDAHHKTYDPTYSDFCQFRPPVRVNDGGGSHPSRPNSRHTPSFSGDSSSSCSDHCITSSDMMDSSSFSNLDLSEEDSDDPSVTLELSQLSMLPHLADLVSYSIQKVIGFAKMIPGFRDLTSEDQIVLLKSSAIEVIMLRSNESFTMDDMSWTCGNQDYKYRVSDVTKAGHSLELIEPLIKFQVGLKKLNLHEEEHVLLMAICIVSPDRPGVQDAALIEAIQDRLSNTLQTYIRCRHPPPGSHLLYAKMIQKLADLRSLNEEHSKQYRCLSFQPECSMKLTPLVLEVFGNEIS
E-selectin (Homo sapiens), sequence (P16581 whole entry, looked up): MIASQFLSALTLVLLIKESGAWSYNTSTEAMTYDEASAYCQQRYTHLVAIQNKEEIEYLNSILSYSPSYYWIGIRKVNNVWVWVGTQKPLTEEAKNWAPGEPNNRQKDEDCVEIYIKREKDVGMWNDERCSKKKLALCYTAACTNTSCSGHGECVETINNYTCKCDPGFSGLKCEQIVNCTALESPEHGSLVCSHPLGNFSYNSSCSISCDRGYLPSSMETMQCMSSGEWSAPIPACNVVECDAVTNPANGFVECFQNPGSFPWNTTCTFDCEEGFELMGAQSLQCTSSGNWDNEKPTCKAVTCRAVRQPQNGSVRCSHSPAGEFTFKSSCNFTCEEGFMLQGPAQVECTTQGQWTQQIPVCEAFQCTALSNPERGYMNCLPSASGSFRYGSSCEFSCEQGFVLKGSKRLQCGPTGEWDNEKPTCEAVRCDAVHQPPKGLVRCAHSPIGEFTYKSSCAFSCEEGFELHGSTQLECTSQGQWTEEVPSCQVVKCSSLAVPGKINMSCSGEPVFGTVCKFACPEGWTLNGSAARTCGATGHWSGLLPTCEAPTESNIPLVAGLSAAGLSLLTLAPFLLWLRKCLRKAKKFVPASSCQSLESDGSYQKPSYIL

For the compound `CCCC[C@H]1CN(CC2CCOCC2)C(=O)OC12CCN(C1(C)CCN(C(=O)c3c(C)ncnc3C)CC1)CC2`, the outcome in assay [1], in assay [2], in assay [3], in assay [4], in [5] and in [6] was inactive. Further, in [7], the outcome was inactive.

`C#CC(O)C(CC)CCCC` (stereo not drawn): the result in assay [1], in [2], in assay [3], in assay [4], in [5] and in [6] was inactive. In addition, the result in [7] and in assay [8] was inactive.

Take `CC(=O)OC1CC(C)OC(C)O1` (stereo not drawn): the result in [1], in [2], in assay [3], in assay [4], in [5] and in [6] was inactive. Further, the result in assay [7] and in assay [8] was inactive.

By AC50 is commonly meant the midpoint of the concentration-response curve, whichever way the signal moves. Turning to `CC(C)OC(=O)C(C)(C)Oc1ccc(C(=O)c2ccc(Cl)cc2)cc1`, the outcome in [1], in [2] and in [9] was inactive. Besides, the concentration at half-maximal activity (AC50) in assay [3] is 30.2 µM (active); in assay [4] it was 25.3 µM (active); in assay [5] it was 14.2 µM (active); in assay [6], 14.1 µM (active); in assay [7], 14.8 µM (active); in assay [8], 13.3 µM (active).

Consider `O=C1c2c(O)cccc2Cc2cccc(O)c21`, for which the result in assay [1], in assay [2], in assay [3], in assay [4], in [5] and in [6] was inactive. In addition, the half-maximal activity concentration (AC50) in assay [8] is 4.63 µM (active).

Turning to `Cc1ccc(-c2cc(C(F)(F)F)nn2-c2ccc(S(N)(=O)=O)cc2)cc1`, the concentration at half-maximal activity (AC50) in [1] is 30 µM (active); in assay [2] it was 33.3 µM (active); in assay [3], 37.8 µM (active); in [4], 27.8 µM (active); in assay [5] it was 31 µM (active); in assay [6], 32.7 µM (active). In assay [7], the half-maximal activity concentration (AC50) is 23.1 µM (active).

As to `CC(C)(O)c1ccc(CNC(=O)c2cccnc2Oc2ccc(F)cc2)cc1`, the result in [1], in [2], in assay [3], in assay [4], in [5] and in assay [6] was inactive. Besides, the outcome in assay [8] was inactive.

On to `CC(=O)O`, for which the outcome in assay [1], in assay [2], in assay [3], in [4], in assay [5] and in [6] was inactive. The outcome in assay [7] and in [8] was inactive.

On to `COC(=O)[C@H]1[C@H]2C[C@@H]3c4[nH]c5cc(OC)ccc5c4CCN3C[C@H]2C[C@@H](OC(=O)c2cc(OC)c(OC)c(OC)c2)[C@@H]1OC`, for which the AC50 in [1] was 16.9 µM (active); in assay [3], 16.9 µM (active); in [4], 5.85 µM (active); in [5] it was 25.8 µM (active); in [6], 16.9 µM (active). In addition, the outcome in assay [10] and in assay [8] was inactive.

Take `CCCCC(CC)COC(=O)CCCCCCCC(=O)OCC(CC)CCCC` (stereo not drawn): the result in [1], in assay [2], in [3], in assay [4], in assay [5] and in assay [6] was inactive. Moreover, in assay [7], the outcome was inactive.

On to `CN(C)CCCN1c2ccccc2Sc2ccc(Cl)cc21`, for which the AC50 in assay [1] is 33 µM (active); in assay [2], 31.1 µM (active); in assay [3] it was 30.4 µM (active); in [4] it was 4.5 µM (active); in [5], 29.1 µM (active); in assay [6], 20 µM (active). Besides, in [8], the AC50 was 32.9 µM (active). The compound was called inactive in assay [9].

For the compound `Nc1nc(=S)c2[nH]cnc2[nH]1`, the result in [1], in assay [2], in [3], in assay [4], in assay [5] and in assay [6] was inactive. Further, in assay [8], the result was inactive.

On to `O=[Si]=O`, for which the outcome in [1], in [2], in assay [3], in assay [4], in [5] and in assay [6] was inactive. In addition, the result in [7] and in [8] was inactive.

As for `NCCOCCOCCN`, the outcome in assay [1], in assay [2], in assay [3], in [4], in assay [5] and in [6] was inactive. Also, the call in assay [9] and in assay [7] was inactive.

As for `CC(N)=O`, the outcome in assay [1], in [2], in [3], in [4], in assay [5] and in assay [6] was inactive. In addition, the result in [8] was inactive.

Take `O=C(N[C@@H](c1ccccc1)[C@@H]1CCCCN1)c1cccc(C(F)(F)F)c1Cl`: the result in [1], in [4] and in [9] was inactive. The concentration at half-maximal activity (AC50) in assay [2] is 36 µM (active); in assay [3], 20 µM (active); in assay [5] it was 29.2 µM (active); in [6], 12.7 µM (active); in [8] it was 31.8 µM (active).

As for `N[C@@H](Cc1c[nH]c2ccccc12)C(=O)O`, the outcome in [1], in assay [2], in assay [3], in assay [4], in assay [5] and in assay [6] was inactive. Moreover, the result in assay [7] and in assay [8] was inactive.

For the compound `O=Cc1ccccc1C=O`, the outcome in [1], in assay [2], in assay [3], in assay [4], in assay [5] and in [6] was inactive. Besides, the outcome in [7] and in assay [8] was inactive.

As for `Cc1occc(=O)c1O`, the outcome in [1], in [2], in assay [3], in [4], in assay [5] and in assay [6] was inactive. Moreover, the outcome in [9] and in [7] was inactive.

With `CN(C)C(=O)NC1(c2ccccc2)CCN(CCC[C@]2(c3ccc(Cl)c(Cl)c3)CCCN(C(=O)c3ccccc3)C2)CC1`, the result in assay [1], in assay [2], in [4], in [5] and in assay [8] was inactive. Further, the AC50 was 7.06 µM (active) in [3] and 7.16 µM (active) in assay [6].

Regarding `CCCCCCC(CCCCCCCCCCC(=O)OCC(COC(C)=O)OC(C)=O)OC(C)=O` (stereo not drawn), the outcome in [1], in assay [3], in assay [4], in [5], in assay [6] and in assay [9] was inactive. Also, the outcome in [7] and in assay [8] was inactive. Besides, the AC50 in [2] is 12.3 µM (active).

Regarding `O=C1OC(c2ccc(O)cc2)(c2ccc(O)cc2)c2ccccc21`, the result in assay [1] and in [6] was inactive. The half-maximal activity concentration (AC50) in assay [2] was 34.8 µM (active); in assay [3] it was 14.1 µM (active); in assay [4] it was 20 µM (active); in [5] it was 31.1 µM (active); in assay [7] it was 28.6 µM (active); in assay [8], 3.97 µM (active).

As for `Cc1cc(Cc2ccc(N)c(C)c2)ccc1N`, the outcome in assay [1], in assay [2], in assay [3], in [4], in assay [5] and in assay [6] was inactive. Further, the result in assay [8] was inactive.

For `CCCCCCCCCCCCCCCCO`, the outcome in assay [1], in [2], in assay [3], in assay [4], in [5] and in [6] was inactive. For the same compound, the result in assay [8] was inactive.
